Screens deposited in PubChem by The Scripps Research Institute Molecular Screening Center.
Most compounds without a hit are left out; they make up all but 2.3% or so of the library.
CHO-K1 Ca antag – counter-screen for M1 antagonists: effect in parental CHO-K1 cells. hit rate 0.6% among 360,000. inhibition, % at 3 µM. ATP-induced calcium, Fluo-8 fluorescence;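 active = inhibition above a per-plate cutoff, the plate's mean sample inhibition plus 3 SD, cut at about 24% in these data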
M1 PAM – human M1 muscarinic receptor positive allosteric modulators, primary screen, CHO-K1 cells, Fluo-8 calcium fluorescence, 1536-well. Muscarinic acetylcholine receptor M1 (Homo sapiens), P11229. CHO-K1 hM1, ACh EC20; 0% = ACh EC20, 100% = maximal ACh. activation, % at 3 µM. hit rate 0.088% among 360,000. AID 588819, 2011; in the data active = activation above about 19%, passing the limit was not always enough
Target sequence (P11229 whole entry, looked up): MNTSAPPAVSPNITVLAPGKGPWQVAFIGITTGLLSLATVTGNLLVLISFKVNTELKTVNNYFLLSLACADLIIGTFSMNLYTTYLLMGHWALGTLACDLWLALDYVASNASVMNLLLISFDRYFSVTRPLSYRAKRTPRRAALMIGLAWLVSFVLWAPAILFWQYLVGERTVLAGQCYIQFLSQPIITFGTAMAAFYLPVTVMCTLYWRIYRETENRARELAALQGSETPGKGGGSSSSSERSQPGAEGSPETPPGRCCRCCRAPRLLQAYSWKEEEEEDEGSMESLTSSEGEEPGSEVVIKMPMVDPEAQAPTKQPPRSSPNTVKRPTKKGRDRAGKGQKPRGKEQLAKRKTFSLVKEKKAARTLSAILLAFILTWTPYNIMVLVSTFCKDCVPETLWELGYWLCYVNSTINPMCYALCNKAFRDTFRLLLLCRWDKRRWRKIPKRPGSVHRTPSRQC
CHRM1 antagonist – human M1 muscarinic receptor antagonists, primary screen, CHO-K1 cells, Fluo-8 calcium fluorescence, 1536-well; inhibition, % at 3 µM; Muscarinic acetylcholine receptor M1 (Homo sapiens), P11229; CHO-K1 hM1, ACh EC80 antagonist; AID 588852, 2011; hit rate 1.3% among 360,000;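 active = percent inhibition above its own plate's cutoff, namely the mean of that plate's compound wells plus 3 SD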;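 note: peak over basal fluorescence ratio during 140 s after agonist addition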
M1 ag parental – counter-screen for M1 agonists: effect in parental CHO-K1 cells. hit rate 0.48% among 360,000. activation, % at 3 µM. AID 602248, 2012. Fluo-8 calcium fluorescence; scaled to maximal ATP response, vehicle zero; in the data active = activation above about 15%;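 note: untransfected CHO-K1 host cells lacking M1 receptor as counterscreen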
CHRM1 agonist – human M1 muscarinic receptor agonists, primary screen, Fluo-8 calcium fluorescence, CHO-K1 cells, HTS. Muscarinic acetylcholine receptor M1 (Homo sapiens), P11229. CHO-K1 hM1, agonist mode; 0% DMSO, 100% acetylcholine EC100. activation, % at 3 µM. hit rate 0.33% among 360,000. AID 588814, 2011;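 active = activation above the run's mean compound activation plus 3 SD, cut at about 16% in these data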;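 note: peak over basal fluorescence ratio within a 140 s kinetic read after compound addition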
M1 PAM parental – nonselective calcium activators in parental CHO-K1 cells, primary screen, counter-screen for M1 PAM project, cell-based, Fluo-8 calcium fluorescence, full deck, 1536-well; hit rate 0.02% among 360,000; AID 602247, 2012; ATP EC20; 0% at ATP EC20, 100% at ATP max; activation, % at 3 µM;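 active = activation above the run cutoff, the mean activation of all test compounds plus 3 SD, cut at about 40% in these data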;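 note: peak over basal fluorescence ratio in a 140 s read after ATP addition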
Each line names hits and unclear results; the compound was inactive in the other large screens.

O=C(CN1CCc2ccccc21)NCc1ccc2c(c1)OCO2	CHO-K1 Ca antag 29.1
CC1CCCN(S(=O)(=O)c2ccc(NC(=O)Cc3ccc(S(=O)(=O)N4CCOCC4)s3)cc2)C1 (centres undefined)	CHO-K1 Ca antag 25
Cc1cc(C(=O)Nc2ccc(Nc3ccccc3)cc2)ccc1[N+](=O)[O-]	none
COc1cc2c3c(c1)c(N=NC(N)=S)c(O)n3C(C)(C)C=C2C	CHRM1 antagonist 33.0
Cc1cc(N2CCC(C)CC2)c(F)cc1[N+](=O)[O-]	none
O=C(c1ccoc1)N1CCC2(CCCN(Cc3ccc(F)c(F)c3)C2)C1 (centres undefined)	CHRM1 antagonist 55
O=[N+]([O-])c1ccc(-n2nncc2-c2ccc(Cl)cc2)cc1	none
COc1ccc(N2CCN(C(=O)Oc3ccc([N+](=O)[O-])cc3)CC2)cc1	none (no result: M1 PAM, CHRM1 antagonist, CHRM1 agonist)
CCCCCCCCS(=O)C1CCS(=O)(=O)C1 (centres undefined)	none
CCC1CCCCN1S(=O)(=O)c1ccc(S(=O)(=O)N(Cc2ccccn2)CC2CCCO2)cc1 (centres undefined)	none
Cc1cc(C)n(S(=O)(=O)c2ccc(C(C)(C)C)cc2)n1	CHRM1 antagonist 54.5
O=C(O)C(c1ccccc1)N1C(=O)c2ccccc2C1=O (centres undefined)	none
CCCn1c(CCNc2nc(-c3cccc(Br)c3)cs2)nc2ccccc21	none
CN(C)Cc1ccccc1Cc1ccccc1	none
O=C(Nc1ccc(N2CCOCC2)c(Cl)c1)c1ccc(Br)o1	CHRM1 antagonist 40.7
CC(C)(C)c1ccc(C(=O)OCCN2CCCCC2)cc1	CHRM1 antagonist 45.5
O=C(NCc1ccccc1C(F)(F)F)c1cccc2c1C(=O)c1ccc(N3CCC(N4CCCCC4)CC3)cc1S2(=O)=O	CHRM1 antagonist 39
O=C(Nc1ccc(Br)cc1)c1cccc(S(=O)(=O)Nc2cnc3ccccc3c2)c1	none
CCC(C(=O)N1CCN(c2ncccn2)CC1)c1ccccc1 (centres undefined)	CHRM1 antagonist 27
CCCCN(Cc1ccc(C(=O)N[C@H](C(=O)O)C(C)C)cc1)C(=O)C(c1ccccc1)c1ccccc1	none
COc1cccc(NC(=O)N(C)C[C@H]2Oc3ncc(Br)cc3C(=O)N([C@H](C)CO)C[C@H]2C)c1	none
C[C@@H]1CN([C@@H](C)CO)C(=O)CCCn2nncc2CO[C@H]1CN(C)Cc1ccc2c(c1)OCCO2	none
Cc1csc(NC(=O)CSc2ccc([N+](=O)[O-])cn2)n1	M1 ag parental 15.5
COC(=O)c1ccc(CSc2ccc3nnc(-c4cccc(F)c4)n3n2)o1	CHRM1 antagonist 38
Cc1cc(C)c(NC(=S)N2CCN(c3ccc([N+](=O)[O-])cn3)CC2)cc1C	none
CC(=O)OCC(=O)C1(O)CCC2C3CC(C)C4=CC(=O)C=CC4(C)C3C(O)CC21C (centres undefined)	none
CN1C[C@@H]2C(c3ccc(Cl)nc3)C3(c4cccnc4)CC2(C3)[C@H]1c1ccccc1 (some centres undefined)	CHRM1 antagonist 54.0
CCN(CC)c1ccc(-c2nc3cnccc3n2C)cc1	CHRM1 antagonist 39
CN(C)c1ccc(-c2csc(C(O)c3cccc(Cl)c3)n2)cc1 (centres undefined)	CHRM1 antagonist 42, CHRM1 agonist 19
CN(C)CC/C=C1\c2ccc(F)cc2Sc2cc(F)c(Cl)cc21	CHRM1 antagonist 100
CCCCSc1nc2[nH]ncc2c(=O)[nH]1	none
CC(C)C1CC(CCN)(c2ccccc2)CCO1 (centres undefined)	CHRM1 antagonist 74
Cc1cccc2sc(N(CCCN(C)C)C(=O)c3ccc(Cl)s3)nc12	CHRM1 antagonist 51
O=C1Cc2cc(O)ccc2O1	none
CCC(=O)Oc1ccc(NC(=O)c2ccco2)cc1	none
CCOC(=O)Cn1cc(C#N)c(=O)[nH]c1=O	none
C=Cc1ccc(C(=O)N2CCCC(Nc3ccc4c(c3)OCCO4)C2)cc1 (centres undefined)	none
Cc1ccccc1-c1nnn(Cc2cccc(S(=O)(=O)N3CCOCC3)c2)n1	M1 ag parental 15
CCOC(=O)C1(CCOc2ccccc2)CCN(Cc2cccc(OC)c2OC)CC1	CHRM1 antagonist 42
Cc1ccc2nc(C)c(CN3CCN(c4ccc([N+](=O)[O-])cc4Cl)CC3)n2c1	CHRM1 antagonist 37
COc1ccccc1CNc1nc(NCCNC(C)=O)c2sccc2n1	none
FC(F)(F)c1ccc(C2NCCc3sccc32)cc1 (centres undefined)	none
CCCCCCCCCCC[N+](C)(C)CC/C=C1/c2ccccc2Sc2ccc(Cl)cc21	CHRM1 antagonist 99.4
CC1(C)CC(=O)C=C(c2ccc(-c3cccc(C(N)=O)c3)cc2)C1=O	none
O=S1(=O)N=C(N2CCc3ccccc3C2)c2ccccc21	CHRM1 antagonist 36.4
Cc1ccc(-n2c(Cc3cccs3)nnc2SCC(=O)Nc2ccc(S(N)(=O)=O)cc2)cc1	CHO-K1 Ca antag 25.1
O=C(Nc1ccc(F)cc1Cl)C1CCN(C(=O)Nc2ccccc2)CC1	none
COc1ccc(-c2ncccc2OC(=O)C23CC4CC(CC(C4)C2)C3)cc1	none
CCN(CC)CCCNC(=O)CNC(=O)c1nn(-c2ccc(OC)cc2)c(=O)c2ccccc12	CHRM1 antagonist 45
CC1CCN(CCNC(=O)C2CCN(S(=O)(=O)c3cccc4nsnc34)CC2)CC1	none
O=C(Nc1ccccc1Cl)OC1CCCCC1	none
CC1(C(=O)NS(=O)(=O)c2ccc(F)cc2F)CCN1C(=O)C1(c2ccc(Cl)cc2)CC1 (centres undefined)	none
CCc1nc2c(OCc3cc(Cl)cc(Cl)c3)cccn2c1N(C=O)Cc1ccc(OC)cc1	none
Cc1nc2c(OCc3ccc(F)cc3)cccn2c1N(C)C(=O)CCC1CCCC1	CHRM1 antagonist 42.9
COc1ccc(/C(N)=N/OC(=O)CCc2ccccc2)cc1OC	none
CCc1nc2ccc(C(=O)NCc3ccccc3OC)cn2c1N(CCC(C)C)CCN(C)C	CHRM1 antagonist 39, CHRM1 agonist 42
N#C/C(=C\c1ccco1)C(=O)Nn1cnnc1	none
CC(=O)N1CCCC(C)(C(=O)Nc2ccc3oc(C)nc3c2)C1 (centres undefined)	CHO-K1 Ca antag 27
COc1cccc(C(=O)OCC(=O)Nc2ccccc2N2CCOCC2)c1	none
N#CNC(=Nc1ccc(Cl)cc1)Oc1ccccc1	none
O=C(NC1CCN(Cc2ccccc2)CC1)C1CCN(c2nnc(-n3cccc3)s2)CC1	CHRM1 antagonist 51.0
Cc1ccc(C(=O)N2[C@@H]3CN(C)C(=O)[C@@]2(Cc2ccccc2)[C@H]2C(=O)N(C)C(=O)[C@@H]32)cc1	none
COc1cc(/C=C2\SC(=S)N(NS(=O)(=O)c3ccccc3)C2=O)ccc1O	M1 ag parental 15.9
CCOC(=O)C1CCCN(C/C(O)=C(\C#N)c2nc(-c3ccc(Cl)cc3)cs2)C1 (centres undefined)	CHRM1 agonist 25.4
